From the supplement of paper PMC10981050
Where “and” joins values, the source holds several entries; their conditions need not be identical. Equal entries are not always repeated. Structures can show the parent of a compound that is named as a salt.

Tests used:
Assay in all cases: cell viability relative to vehicle control; higher = less cytotoxic
Settings in all cases: 10 µM
K562 = system: K562
Summary of the method: (§1)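 Mutant clones made by CRISPR editing and their isogenic wild-type counterparts, from four leukaemia lines, were exposed to a single 10 µM dose of each library compound for 48 h. The supernatant was then removed and CellTiter-Glo luminescence was read. Viability was reported as percent of the on-plate vehicle control.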

MARIMO = system: MARIMO
Summary of the method: as §1

MOLM14 = system: MOLM14
Summary of the method: as §1

OCI-AML2 = system: OCI-AML2
Summary of the method: as §1

| Compound | cell viability (K562; SRSF2 genotype: SRSF2 P95H/wt) | cell viability (K562; SRSF2 genotype: SRSF2 wt/wt) | cell viability (MARIMO; SRSF2 genotype: SRSF2 P95H/wt) | cell viability (MARIMO; SRSF2 genotype: SRSF2 wt/wt) | cell viability (MOLM14; SRSF2 genotype: SRSF2 P95H/wt) | cell viability (MOLM14; SRSF2 genotype: SRSF2 wt/wt) | cell viability (OCI-AML2; SRSF2 genotype: P95H/wt) | cell viability (OCI-AML2; SRSF2 genotype: wt/wt) |
| --- | --- | --- | --- | --- | --- | --- | --- | --- |
| COc1cc([C@@H]2c3cc4c(cc3[C@@H](O)[C@H]3COC(=O)[C@H]23)OCO4)cc(OC)c1O [4'-Demethylepipodophyllotoxin] | 36.4% and 51% | 51.2% | 26.8% | 31.3% | 13.4% | 6.99% | 20.9% | 24.2% |
| CC(=O)O[C@H]1[C@H]2[C@@H](OC(=O)Cc3ccccc3)[C@@H](C)C[C@]2(OC(C)=O)C(=O)/C(C)=C/[C@@H]2[C@H](CC[C@@]13CO3)C2(C)C [Euphorbiasteroid] | 63.8% and 85.5% | 84.1% | 111% | 27.6% | 46.1% | 30.6% | 27.2% | 22.4% |
| CC(C)C1=CC(=O)[C@@](C)(C2[C@H](O)C[C@@]3(C)[C@@H]4CC=C5[C@@H](CC[C@@H](OC6OCC(O)C(O)C6OC6OC(C)C(O)C(O)C6O)C5(C)C)[C@]4(C)C(=O)C[C@]23C)O1 (stereo partly specified) [Picfeltarraenin IA] | 95.9% and 96.6% | 89.6% | 92.2% | 92.5% | 89.7% | 93.2% | 94.3% | 101% |
| O=C(O[C@H]1C[N+]2(CCCOc3ccccc3)CCC1CC2)C(O)(c1cccs1)c1cccs1 [Aclidinium Bromide] | 104% and 98.9% | 101% | 108% | 111% | 103% | 106% | 106% | 106% |
| Cc1cc2c(C(C)C)c(O)c(O)c(C=O)c2c(O)c1-c1c(C)cc2c(C(C)C)c(O)c(O)c(C=O)c2c1O | 2.58% and 2.65% | 13.3% | 11.7% | 15.4% | 0.51% | 1.24% | 0.59% | 1.12% |
| C[C@@]12N[C@@H](Cc3ccccc31)c1ccccc12 [(-)-MK 801 maleate] | 105% and 106% | 108% | 101% | 100% | 100% | 112% | 98.3% | 90.7% |
| COC(=O)C1=CCCN(C)C1 [Arecoline HBr] | 93.5% and 96.8% | 97.5% | 96% | 99% | 97.4% | 99.9% | 92% | 106% |
| C/C=C\c1cc(OC)c(OC)cc1OC [Beta-Asarone] | 106% and 104% | 104% | 98% | 102% | 104% | 104% | 104% | 105% |
| CC[C@@]1(O)C(=O)OCc2c1cc1n(c2=O)Cc2cc3ccccc3nc2-1 [Camptothecin] | 27.3% and 26.7% | 21.8% | 5.71% | 3.67% | 3.1% | 1.35% | 3.26% | 3.91% |
| Cc1cccc(C)c1NC1=NCCCS1 [Xylazine HCl] | 101% and 85.1% | 82.8% | 85.1% | 96.8% | 90.4% | 91.5% | 89.1% | 93.1% |
| N#CC=C1C=CC(O)C(O)C1OC1OC(CO)C(O)C(O)C1O (stereo unspecified) [Lithospermoside] | 89.9% and 83.2% | 84.3% | 86.5% | 97.5% | 87.4% | 91.7% | 95% | 116% |
| CN1CCCCC1Cn1cc(C(=O)c2cc([N+](=O)[O-])ccc2I)c2ccccc21 (stereo unspecified) | 83.1% and 88.8% | 87.2% | 84.2% | 103% | 3.13% | 2.06% | 76.2% | 65.5% |
| CC(C)(C)c1cc(C=C(C#N)C#N)cc(C(C)(C)C)c1O [Tyrphostin 9 (SF 6847)] | 14.4% and 18.5% | 18.5% | 23.8% | 23.8% | 17.7% | 12.2% | 5.2% | 11.5% |
| CC1=C(O)C(=O)C=C2C1=CC=C1[C@@]2(C)CC[C@@]2(C)[C@@H]3C[C@](C)(C(=O)O)CC[C@]3(C)CC[C@]12C [Celastrol] | 0.95% and 0.55% | 0.65% | 0.44% | 0.52% | 0.47% | 0.51% | 0.35% | 0.44% |
| O=C(O)CNC(=O)C1C(=O)N(C2CCCCC2)C(=O)N(C2CCCCC2)C1=O | 93.8% and 88.7% | 83.9% | 86.5% | 101% | 83.8% | 94.1% | 98.8% | 98.5% |
| CC[C@H]1CN2CC[C@]3(C(=O)Nc4ccccc43)[C@@H]2C[C@@H]1/C(=C\OC)C(=O)OC [Rhynchophylline] | 93.2% and 97.5% | 89.5% | 80.4% | 77.7% | 88.9% | 88.3% | 86.7% | 88.5% |
| C[N+]1(C)CCCC(OC(=O)C(O)(c2ccccc2)c2ccccc2)C1 (stereo unspecified) [mepenzolate bromide] | 106% and 102% | 98.9% | 103% | 112% | 104% | 104% | 101% | 105% |
| CN1CCN(c2nc3ccccc3nc2Cl)CC1 | 96.3% and 106% | 98.8% | 93.1% | 103% | 105% | 109% | 107% | 102% |
| COC1=C[C@@H]2[C@@H]3Cc4ccc(OC)c(O)c4[C@]2(CCN3C)CC1=O [Sinomenine hydrochloride] | 104% and 105% | 97.9% | 102% | 101% | 98.5% | 101% | 103% | 109% |

| Compound | cell viability (K562; SRSF2 genotype: SRSF2 P95H/wt) | cell viability (K562; SRSF2 genotype: SRSF2 wt/wt) | cell viability (MARIMO; SRSF2 genotype: SRSF2 P95H/wt) | cell viability (MARIMO; SRSF2 genotype: SRSF2 wt/wt) | cell viability (MOLM14; SRSF2 genotype: SRSF2 P95H/wt) | cell viability (MOLM14; SRSF2 genotype: SRSF2 wt/wt) | cell viability (OCI-AML2; SRSF2 genotype: P95H/wt) | cell viability (OCI-AML2; SRSF2 genotype: wt/wt) |
| --- | --- | --- | --- | --- | --- | --- | --- | --- |
| Cn1cc(C2=C(c3cn(C4CCN(Cc5ccccn5)CC4)c4ccccc34)C(=O)NC2=O)c2ccccc21 | 91.5% and 86.9% | 91.3% | 93% | 101% | 76.9% | 91.3% | 110% | 111% |
| COCC1(CO)C(=O)C2CCN1CC2 (stereo unspecified) | 35.9% and 43.5% | 63.5% | 65.3% | 57.5% | 9.18% | 3.69% | 14.8% | 15.9% |
| C=C(C)[C@H]1Cc2c(ccc3c2O[C@@H]2COc4cc(OC)c(OC)cc4[C@@H]2C3=O)O1 [Rotenone (Barbasco)] | 12.8% and 22.4% | 23.4% | 5.86% | 10.5% | 15.6% | 3.2% | 9.69% | 13.8% |
| COc1cc([C@@H]2c3cc4c(cc3[C@H](O)[C@H]3COC(=O)[C@H]23)OCO4)cc(OC)c1O [4'-Demethylpodophyllotoxin] | 15.8% and 34.9% | 35.7% | 8.03% | 7.56% | 0.85% | 0.99% | 1.45% | 3.83% |
| Cc1cc(C(C#N)c2ccc(Cl)cc2)c(Cl)cc1NC(=O)c1cc(I)cc(I)c1O (stereo unspecified) [Closantel] | 95% and 92.2% | 92.3% | 102% | 108% | 99% | 100% | 92.4% | 110% |
| COc1cc(OC)c(OC)cc1C=O [Asaraldehyde (Asaronaldehyde)] | 110% and 107% | 106% | 100% | 114% | 110% | 105% | 102% | 105% |
| O=[N+]([O-])c1ncc[nH]1 [Azomycin (2-Nitroimidazole)] | 102% and 103% | 101% | 101% | 101% | 95.3% | 100% | 97.8% | 96.8% |
| CN1CC=C(c2ccccc2)CC1 [MPTP hydrochloride] | 100% and 99.7% | 102% | 107% | 111% | 103% | 105% | 92.5% | 108% |
| C[C@@H]1O[C@@H](O[C@H]2C[C@@H](O)[C@]3(CO)[C@H]4[C@H](O)C[C@]5(C)[C@@H](C6=CC(=O)OC6)CC[C@]5(O)[C@@H]4CC[C@]3(O)C2)[C@H](O)[C@H](O)[C@H]1O [Ouabain] | 10.4% and 12.3% | 12.4% | 10.7% | 4.01% | 3.34% | 0.78% | 0.73% | 2.79% |
| CN(C)[C@@H]1C(=O)C(C(N)=O)=C(O)[C@@]2(O)C(=O)C3=C(O)c4c(O)ccc(Cl)c4[C@@](C)(O)[C@H]3C[C@@H]12 [Chlortetracycline HCl] | 106% and 108% | 107% | 105% | 108% | 105% | 105% | 102% | 103% |
| C[C@H]1CC(=O)C[C@@H]2CC[C@H]3[C@@H]4CC[C@H](O)[C@@]4(C)CC[C@@H]3[C@]21C [Mesterolone] | 84.1% and 79.7% | 83% | 71.6% | 82.2% | 79.9% | 84.7% | 75.6% | 80.7% |
| CC1C(=O)OC2C(O)C34C5OC(=O)C3(OC3OC(=O)C(O)C34C(C(C)(C)C)C5O)C12O (stereo unspecified) [Ginkgolide C] | 98.9% and 97.9% | 94.4% | 93.5% | 97.6% | 103% | 103% | 102% | 105% |
| CN1C(=O)CCS(=O)(=O)C1c1ccc(Cl)cc1 (stereo unspecified) [Chlormezanone (Trancopal)] | 102% and 101% | 93.5% | 97% | 96.7% | 93.1% | 97.2% | 94.1% | 95.6% |
| C[C@@H]1CC[C@H]2[C@@H](C)C(=O)O[C@@H]3O[C@@]4(C)CC[C@@H]1[C@]32OO4 [Artemisinin] | 83% and 79.2% | 78.7% | 74.8% | 93.3% | 85.8% | 87.3% | 84.6% | 98.2% |
| C/C(=C\c1csc(C)n1)[C@@H]1C[C@@H]2O[C@]2(C)CCC[C@H](C)[C@H](O)[C@@H](C)C(=O)C(C)(C)[C@@H](O)CC(=O)O1 [Patupilone (EPO906, Epothilone B)] | 29% and 37% | 39.4% | 7.88% | 6.51% | 8.36% | 2.95% | 6.03% | 11.7% |
| O=C(NC(=O)c1c(F)cccc1F)Nc1ccc(OC(F)(F)C(F)OC(F)(F)F)c(Cl)c1 (stereo unspecified) [Novaluron] | 110% and 101% | 113% | 94.2% | 98.4% | 106% | 106% | 98.1% | 109% |
| O=C1C=CC[C@@H]2[C@H]3CCCN4CCC[C@@H](CN12)[C@@H]34 [Sophocarpine] | 103% and 107% | 102% | 108% | 111% | 106% | 106% | 98.4% | 108% |
| O=C/C=C/c1ccccc1 [Cinnamaldehyde] | 97.5% and 92.8% | 94.3% | 92% | 95.3% | 96.1% | 98.9% | 102% | 102% |
